# From PubChem BioAssay (Tox21)
# Inconclusive results are not listed. The source made the active and inactive calls. Calls follow the shape of the full dose curve.
# Assay: qHTS assay for small molecule agonists of the antioxidant response element (ARE) signaling pathway - cell viability counter screen (AID 743203); also: nearly all actives have a fitted effect of over 55% in size
# Conditions: ARE-bla HepG2 viability, CellTiter-Glo luminescence, 16 h; series mostly up to 73.3 µM; viability change, negative = cytotoxic: at the top concentration
# Source text: National Center for Advancing Translational Sciences [NCATS]
# NIH Chemical Genomics Center [NCGC]
# U.S. Environmental Protection Agency [EPA]
# National Institutes of Environmental Health Sciences [NIEHS]
# National Toxicology Program [NTP]
# U.S. Food and Drug Administration [FDA]
# Oxidative stress has been implicated in the pathogenesis of a variety of diseases ranging from cancer to neurodegeneration. The antioxidant response element (ARE) signaling pathway plays an important role in the amelioration of oxidative stress. The CellSensor ARE-bla HepG2 cell line (Invitrogen) can be used for analyzing the Nrf2/antioxidant response signaling pathway. Nrf2 (NF-E2-related factor 2) and Nrf1 are transcription factors that bind to AREs and activate these genes. The CellSensor ARE-bla Hep G2 cell line contains a beta-lactamase reporter gene under control of the Antioxidant Response Element (ARE) stably integrated into HepG2 cells. The activation of the report gene under culture conditions can be detected by fluorescence intensity. This cell line has been used to screen the Tox21 10K compound library to identify agonists that induce oxidative stress. The cytotoxicity of the Tox21 compound library against the ARE-bla cell line was tested in parallel by measuring the cell viability using CellTiter-Glo assay (Promega, Madison, WI) in the same wells.
# Tox21 Assay Protocol Summary:
# ARE-bla HepG2 cells were dispensed at 2,000 cells/5 ul/well in 1536-well white wall/solid bottom plates using a Multidrop Combi (ThermoFisher Scientific, Waltham, MA) dispenser. After the assay plates were incubated at 37C/5% CO2 for 5 hrs, 23 nL of compounds dissolved in DMSO, positive controls or DMSO only was transferred to the assay plate by a pintool work station (Kalypsys, San Diego, CA). The plates were incubated at 37C/5% CO2 for 16 hrs, followed by addition of 4 ul/well of CellTiter-Glo reagent into the assay plates using a Flying Reagent Dispenser (Aurora Discovery, San Diego, CA). After 30 min incubation at room temperature, the luminescence intensity in the assay plates was measured using a ViewLux (PerkinElmer, Shelton, CT) plate reader.
# % is scaled to controls: 0 for no effect and ±100 for the full control effect; potency is read from the fitted curve at half-maximal effect.
Compound,"viability change, negative = cytotoxic",Potency
OCC(CBr)(CBr)CBr,-9.08% (inactive),–
CCOC(=O)COc1ccc2c(c1)CC(NCC(O)c1cccc(Cl)c1)CC2 (stereo not given),–,48.9 µM (active)
CCCCc1ccc2nc(NC(=O)OC)[nH]c2c1,24.8% (inactive),–
CO[Si](C)(C)OC,2.69% (inactive),–
COc1cc2c(cc1N)oc1ccccc12,-9.42% [at 94.8 µM] (inactive),–
CC(=O)O[C@H]1CC[C@@]2(C)C(=CC[C@@H]3[C@@H]2CC[C@]2(C)C(C(C)=O)=CC[C@@H]32)C1,15.1% (inactive),–
Cc1ncc(CO)c(CN)c1O,0.761% (inactive),–
CC(C)NC[C@@H](O)COc1cccc2ccccc12,-0.469% (inactive),–
Nc1ccc(Oc2ccc(N)c(N)c2)cc1,18.1% (inactive),–
NCCC(O)(P(=O)(O)O)P(=O)(O)O,14.2% (inactive),–
FC(F)(F)C(F)(F)C(F)(F)C(F)(F)C(F)(F)C(F)(F)C(F)(F)C(F)(F)Br,9.39% (inactive),–
O=C1CCC(C2CCCCC2)CC1,0.842% (inactive),–
OCCN(CCO)c1ccccc1,2.96% (inactive),–
O=C1C=CC(=O)O1,4.2% [at 94.8 µM] (inactive),–
Cc1ccc(C(C)C)cc1O,-1.78% (inactive),–
CCCc1c2oc(C(=O)O)cc(=O)c2cc2c(=O)cc(C(=O)O)n(CC)c12,0.41% (inactive),–
COC(C)CCO (stereo not given),12.8% (inactive),–
CCN(CC)C(=O)N(CC)CC,-5.44% (inactive),–
COc1ccccc1OCC(O)COC(N)=O (stereo not given),1.12% (inactive),–
CS(=O)(=O)c1ccc([C@@H](O)[C@@H](CF)NC(=O)C(Cl)Cl)cc1,6.61% (inactive),–

Compound,"viability change, negative = cytotoxic",Potency
CC(C)Nc1nc(N)nc(Cl)n1,8.96% (inactive),–
C[C@@H]1CN(c2c(F)c(F)c3c(=O)c(C(=O)O)cn(C4CC4)c3c2F)C[C@H](C)N1,1.36% [at 34.3 µM] (inactive),–
CO[C@@]1(NC(=O)CSCC#N)C(=O)N2C(C(=O)O)=C(CSc3nnnn3C)CS[C@@H]21,9.75% (inactive),–
CCOc1ccc(NS(=O)(=O)c2ccc(N)cc2)nn1,-0.0619% (inactive),–
O=[N+]([O-])c1nccn1CO[C@@H](CO)[C@H](O)CO,0.221% (inactive),–
CCC1(C)NC(=O)NC1=O (stereo not given),-2.09% (inactive),–
CC(C)OC(C)C,9.52% [at 94.8 µM] (inactive),–
Cc1nc(N)nc(N)c1-c1ccc(Cl)c(Cl)c1,–,0.668 µM (active)
CCOC(=O)[C@H](CCc1ccccc1)N[C@@H](C)C(=O)N1Cc2cc(OC)c(OC)cc2C[C@H]1C(=O)O,2.85% (inactive),–
Nc1ccc2ccccc2c1S(=O)(=O)O,-1.65% [at 94.8 µM] (inactive),–
O=C(O)[C@@H](O)[C@H](O)[C@H](O)[C@@H](O)C(=O)O,1.52% (inactive),–
CC(=O)OC1C2(C)CCC(C2)C1(C)C (stereo not given),5.59% (inactive),–
CCN(CCCc1ccccc1)CCCc1ccccc1,-19.5% (inactive),–
NC1=NCC2c3ccccc3Cc3ccccc3N12 (stereo not given),0.17% (inactive),–
NC/C=C/C(=O)O,6.68% (inactive),–
CN1C(=O)CC(c2ccccc2)C1=O (stereo not given),9.22% (inactive),–
O=C1CCN(c2ccccc2)N1,0.785% [at 94.8 µM] (inactive),–
CN(CC1(C)CCCO1)S(=O)(=O)c1ccc(Cl)c(S(N)(=O)=O)c1 (stereo not given),-1.02% (inactive),–
CN1CCN(c2c(F)cc3c(=O)c(C(=O)O)cn4c3c2SCC4)CC1,2.26% (inactive),–
N#Cc1ccc(C(c2ccc(C#N)cc2)n2cncn2)cc1,8.4% (inactive),–
